Source: PubChem BioAssay
A selection: hits, their analogues and other compounds. The true share with any hit is near 2.9%.
KDM5B inhibitor – inhibitors of human KDM5B histone demethylase. KDM5B demethylase, FDH-coupled NADH fluorescence (FDH is formaldehyde dehydrogenase). Potency, µM (highest dose often 57.7 µM), most hits filed as inhibitors. 220,000 compounds, 2.6% hits. AID 1347165; also: potency is read from the fitted curve at half-maximal effect; 0% is about no effect; nearly all actives have a fitted effect of over 70% in size
Target sequence (Q9UGL1 whole entry, looked up): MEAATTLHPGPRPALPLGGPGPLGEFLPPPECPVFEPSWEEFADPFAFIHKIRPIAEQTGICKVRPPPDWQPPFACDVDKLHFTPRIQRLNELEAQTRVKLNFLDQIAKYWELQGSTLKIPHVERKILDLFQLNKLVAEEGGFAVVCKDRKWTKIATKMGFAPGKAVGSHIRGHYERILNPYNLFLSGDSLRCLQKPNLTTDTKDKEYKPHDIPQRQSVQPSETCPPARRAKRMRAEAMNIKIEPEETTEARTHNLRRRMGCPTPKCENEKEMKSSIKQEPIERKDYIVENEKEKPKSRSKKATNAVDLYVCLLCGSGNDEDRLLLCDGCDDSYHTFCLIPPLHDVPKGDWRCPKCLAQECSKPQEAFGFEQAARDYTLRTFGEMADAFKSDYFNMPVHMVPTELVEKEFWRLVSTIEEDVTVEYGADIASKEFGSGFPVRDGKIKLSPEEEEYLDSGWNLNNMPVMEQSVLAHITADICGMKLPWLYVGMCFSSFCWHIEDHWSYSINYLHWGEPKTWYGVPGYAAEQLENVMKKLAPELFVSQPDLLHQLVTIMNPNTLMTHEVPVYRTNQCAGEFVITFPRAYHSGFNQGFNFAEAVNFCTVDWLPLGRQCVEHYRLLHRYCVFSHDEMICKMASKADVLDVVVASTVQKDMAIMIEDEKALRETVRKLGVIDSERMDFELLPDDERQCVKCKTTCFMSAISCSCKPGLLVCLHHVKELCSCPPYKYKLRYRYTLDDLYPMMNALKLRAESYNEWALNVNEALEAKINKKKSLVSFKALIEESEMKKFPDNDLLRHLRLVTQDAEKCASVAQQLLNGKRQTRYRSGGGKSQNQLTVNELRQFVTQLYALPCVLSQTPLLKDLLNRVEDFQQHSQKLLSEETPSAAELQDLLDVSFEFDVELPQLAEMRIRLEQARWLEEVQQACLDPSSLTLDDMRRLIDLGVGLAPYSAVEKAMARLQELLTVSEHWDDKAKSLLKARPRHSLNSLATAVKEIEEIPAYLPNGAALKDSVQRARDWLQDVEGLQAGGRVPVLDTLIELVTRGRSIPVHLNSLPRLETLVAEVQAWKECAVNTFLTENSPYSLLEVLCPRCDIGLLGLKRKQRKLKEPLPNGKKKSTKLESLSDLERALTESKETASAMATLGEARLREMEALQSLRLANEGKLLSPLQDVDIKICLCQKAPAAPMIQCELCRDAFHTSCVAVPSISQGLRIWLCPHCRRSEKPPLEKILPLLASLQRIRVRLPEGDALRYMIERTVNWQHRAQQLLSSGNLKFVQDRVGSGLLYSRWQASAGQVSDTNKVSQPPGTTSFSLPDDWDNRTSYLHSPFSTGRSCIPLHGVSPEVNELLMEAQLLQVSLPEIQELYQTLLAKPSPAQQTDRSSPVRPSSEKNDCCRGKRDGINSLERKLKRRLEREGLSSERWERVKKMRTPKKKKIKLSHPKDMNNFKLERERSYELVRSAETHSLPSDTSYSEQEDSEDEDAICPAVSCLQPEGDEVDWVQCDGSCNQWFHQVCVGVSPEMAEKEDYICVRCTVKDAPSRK
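qHTS format, multiple compound concentrations. Buffer 50 mM HEPES pH 7.5/0.01% Tween-20; 200 nM KDM5BΔAP final; 10 min compound preincubation; substrate-mix levels 12.5 µM peptide, 25 µM α-KG, 0.25 mM NAD⁺; 30 min RT; ΔRFU.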
SNCA expr inhib – reduces expression of the alpha-synuclein gene; 140,000 compounds, 0.17% hits; AID 1671194; HEK-293 SNCA-luciferase knock-in, luminescence, 24 h; Potency, µM (top dose mostly 57.2 µM), without a hit: at the top dose activity change, negative = inhibition, actives largely listed as inhibitors;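 also: potency is read from the fitted curve at half-maximal effect; plate controls were DMSO cells for no effect and cell-free wells for full effect; nearly all actives have a fitted effect of over 45% in size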
IP6K1 inhibitor – blocks human inositol hexakisphosphate kinase 1. Q92551. IP6K1 kinase, ADP-Glo luminescence, 2 h; active compounds read low. activity change, % (series mostly up to about 58 µM). 140,000 compounds, 0.81% hits. AID 1645851; in the data active = activity change below about -25%; also: % is scaled to controls: 0 for no effect and ±100 for the full control effect
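ADP-Glo luminescence measures ADP made by human IP6K1 during a 2 h RT reaction with ATP/IP6 (mix at 1.3 mM/130 uM); top library doses 57.5 and 19.1 uM final.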
HEK293 viab – counter-screen for SNCA expression inhibitors: cell viability. Potency, µM (titrated, usually from 57.1 µM), without a hit: at the highest dose activity change, negative = cytotoxicity, most hits filed as cytotoxic. AID 1671193. 150,000 compounds, 0.12% hits. HEK-293-SNCA-luc viability, GF-AFC fluorescence, 24 h;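 also: potency is read from the fitted curve at half-maximal effect; 0% = DMSO-treated cells and -100% = medium-only wells without cells; nearly all actives have a fitted effect of over 30% in size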
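Cytotoxicity counterscreen: after 24 h compound treatment of genome-edited SNCA-luciferase HEK-293 cells, live-cell protease substrate GF-AFC read by fluorescence after 30 min; activity scaled between DMSO (0%) and medium-only (-100%), curves Hill-fitted.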
* = called active by the depositor; i = inactive; u = inconclusive; x = no result shown; ! = not confirmed by another sample; [ ] = remark or other dose. Unless noted, calls follow the shape of the dose curve; as a rule, active = well fitted curve in the direction sought with a large enough effect; inconclusive = small, poorly fitted or top-dose-only effect, or another doubt; inactive = no such curve, though single readings can be large; an effect the other way counts as inactive or inconclusive.

SMILES	KDM5B inhibitor	SNCA expr inhib	IP6K1 inhibitor	HEK293 viab
COc1cc(C(=O)Nc2nc3c(s2)C[C@]2(C)CC[C@@H]4[C@H](OC(=O)[C@H]4C)[C@H]2[C@@H]3C)cc(OC)c1OC	28µM*	20%	-5	-4%
CN(C)C(=O)c1ccc2cncn2c1	32µM*	-24%[87.6 µM]	-3	3%[87.6 µM]
CC(C)c1noc(-c2ccn3c(CNC(=O)c4ccoc4)nnc3c2)n1	28µM*	-12%	-10	5%
O=C(CSc1nnc(-c2ccc(Cl)cc2)o1)c1ccc([N+](=O)[O-])cc1	i	-1%	5	-3%
O=C(c1ccc(Cl)s1)N1CCCC2(C1)Nc1cccnc1NC2=NC1CCCC1 (centres undefined)	28µM*	-17%	0	-22%
CC(C)COC(=O)COc1ccc2c(=O)c(Oc3ccccc3Cl)coc2c1	i	x	x	x
COCCOC1CN(C2CCN(C(=O)c3cccc4[nH]ccc34)CC2)C12CCCCC2 (centres undefined)	22µM*	21%	0	8%
C=C(C)C1Cc2cc(C(=O)OC3OC(CO)C(O)C(O)C3O)ccc2O1 (centres undefined)	x	x	-3	-1%
COc1ccc(-c2ccnc(-c3nnc(C)n3C3CCCCC3)c2)cc1OC	35µM*	-3%[87.6 µM]	-8	1%[87.6 µM]
O=S(=O)(Nc1cccn2nc(C3CC3)nc12)c1cccnc1	3.5µM*	10%	10	4%
Cc1nc2nc(SCC(=O)Nc3ccccc3Cl)nn2c(C)c1Cc1ccccc1	u	-4%	1	4%
O=C(NCC1Cn2cccc2C(=O)N1Cc1ccccc1)C1CC1 (centres undefined)	i	4%	1	1%
c1ccc2oc(-c3ccnc4nc(C5CCC5)nn34)cc2c1	11µM*	21%	-4	4%
Cn1nc(NC(=O)CSc2ccccc2)c2c(N3CCOCC3)cccc21	i	0%	5	-1%
CCCOc1nccnc1NC1CCN(C(=O)c2ccsc2)CC1	28µM*	-18%	0	10%
O=C(N[C@H](Cc1ccccn1)C1CC(O)C1)c1n[nH]c2c1CCCC2 (some centres undefined)	i	-16%	13	-1%
NC(=O)c1c(OCc2c(F)cc(Br)cc2F)nsc1NC(=O)NCCCCN1CCCC1	x	6.1µM*	15	u
O=C(CC1CCCCC1)NC(Cc1ccccc1)C(=O)N1CCN(c2ccccn2)CC1 (centres undefined)	22µM*	u	5	2%
COc1ccc(-c2cc(C(=O)NCc3c(C)cc(C)[nH]c3=O)c3c(c2)N(C(C)C)CCO3)cc1	32µM*	-29%	-17	-10%
COc1ccc(N2CC(c3noc(-c4ccc5c(c4)OCO5)n3)CC2=O)cc1OC (centres undefined)	u	0%	-8	0%
COc1ncc(-c2ccc3ncn(C4CC4)c(=O)c3n2)cn1	32µM*	46%[87.6 µM]	3	-3%[87.6 µM]
CC(C)NC(=O)N1CCN(C(=O)NC2CCCCC2)[C@@H](C(=O)N[C@H](Cc2c[nH]c3ccccc23)C(N)=O)C1	i	-15%	1	-10%
CCOc1ccc(-c2ccnc(N3CCOC(CN)C3)n2)cc1C(=O)O (centres undefined)	28µM*	-14%	-4	4%
CCN(CC)C(=O)[C@@H](C)C1CC[C@@]2(C)Cc3sc(Nc4c(Cl)cccc4Cl)nc3[C@@H](C)[C@@H]2[C@H]1O (some centres undefined)	i	u	-7	0%
Cc1ccccc1-n1nc(-c2c(C)nc3c(OCC(=O)OC(C)(C)C)cccn3c2=O)cc1C	20µM*	-7%	20	0%
SMILES	KDM5B inhibitor	SNCA expr inhib	IP6K1 inhibitor	HEK293 viab
O=C(c1ccccc1)N1CCN(C(=O)c2ccc3c(c2)OCO3)CC1	i	x	x	x
COc1ccc(-c2nccn3cc(C(=O)NCc4ccc(OC)c(OC)c4)nc23)cc1	u	u	22	-15%
CCCc1ccc(S(=O)(=O)NC2CCN(c3ccc(=O)n(CC4CC4)n3)CC2)cc1	28µM*	u	6	-6%
COc1ccc(/C=C/C(=O)OC2CCC(C(C)(C)C)CC2)cc1OC (centres undefined)	i	x	x	x
O=Cc1ccc(-c2cccc(O)c2)cc1	13µM*	-24%[87.6 µM]	-18	4%[87.6 µM]
O=C(Nc1ccc(Oc2ccccc2)cc1)O[C@@H]1CO[C@H]2[C@@H]1OC[C@@H]2n1nnnc1-c1ccc(-c2ccccc2)cc1	u	-5%	-3	2%
CCOC(=O)c1c(NC(=O)COc2cc(C)ccc2C(C)C)sc2c1CCCC2	i	-8%	7	-3%
Cc1nc(-c2cccs2)c(CCC(=O)N2CCN(c3ccccc3F)CC2)s1	i	x	x	x
CC(C)C(=O)Nc1ccc(NC(=O)c2nccnc2N)cc1	i	x	x	x
COc1ncccc1-c1nccc2c(=O)cc(N(C)C3CCOCC3)oc12	i	-14%[87.6 µM]	-4	4%[87.6 µM]
Cn1ccnc1-c1ccc(N2CC[C@](C)(O)[C@@H](O)C2)nn1	u	220%	-4	5%
COc1ccc(-c2cc3c(=O)n(CCNC(=O)c4ccc(OC)c(OC)c4)ccn3n2)cc1	u	95%	-9	-6%
CC(=O)c1ccc(NC(=O)N[C@H]2CO[C@H]3[C@@H]2OC[C@@H]3Nc2nccc(-c3ccco3)n2)cc1	u	64%	-14	-9%
Cc1nn(C)c(C)c1-c1ccnc(NCC2CC(=O)N(C3CCCC3)C2)n1 (centres undefined)	25µM*	-7%	1	3%
Cc1ccc(Cn2cc(-c3ccncc3)cc2C(=O)NCC2CC2)cc1	35µM*	10%	0	3%
Cc1ccc2c(C(=O)NCc3ccccc3C(F)(F)F)cc(NC(=O)C(C)C)cc2n1	25µM*	-20%	4	-4%
CCCCCCCCCCC(CO)CCCCCCCC (centres undefined)	x	-29%[25.6 µM]	-4	-21%[23.9 µM]
Cc1noc2c(-c3cccnc3NCCCn3ccnc3)cc(-c3ccccc3)nc12	35µM*	u	-13	-26%[87.6 µM]
CN(c1ccccc1)c1cc(=O)c2ccnc(-c3ccncc3)c2o1	i	26%[87.6 µM]	-23	2%[87.6 µM]
OC[C@@H]1O[C@H](CN(Cc2cccc(Cl)c2)Cc2cccc(Cl)c2)[C@H](N2CCN(c3ccccn3)CC2)[C@@H]1O	25µM*	-2%	18	-12%
CCNC(=O)C1CCN(C(=O)c2ccc3nc(-c4ccccc4)cn3c2)C1 (centres undefined)	28µM*	64%	-1	-3%
CCCn1ncc(C(=O)N2CCOC(CCCC(C)C)C2)c1C (centres undefined)	i	0%	6	-3%
C1=C(c2nc(-c3ccncc3)cc3c2ccn3Cc2cccnc2)CCOC1	u	-10%[87.6 µM]	-19	9%[87.6 µM]
Cc1ccc2c(C(=O)N3CCOCC3)cc(NC(=O)C(C)C)cc2n1	22µM*	4%	16	6%
Cc1noc(-c2ccn3c(CNC(=O)Cc4ccc(OC(F)(F)F)cc4)nnc3c2)n1	u	-17%	-4	10%
